# Most compounds without a hit are left out; they make up all but 11% or so of the library.
# MCF10A rerep – inducers of DNA re-replication in MCF 10A breast cells. MCF 10A DNA re-replication, Hoechst nuclear intensity, 48 h. Potency, µM (top dose mostly 46.1 µM), for inactives: at the top dose activity, positive = re-replication, hits mostly activators. actives 2.9% (n = 350,000); further: potency means the concentration at half of the fitted maximal effect; % of control where 0% means no effect; nearly all actives have a fitted effect of over 50% in size
# VP16 counter – counter-screen for ROR gamma inhibitors: Gal4-VP16 reporter; Drosophila S2 Gal4-VP16 UAS-luciferase, luminescence, 20 h; Potency, µM (series often up to 53.6 µM), inactives show at the highest dose activity, negative = inhibition, hits mostly inhibitors; actives 3.5% (n = 310,000); AID 2546;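 further: Gal4-VP16 expression switched on by copper sulfate through the metallothionein promoter; potency means the concentration at half of the fitted maximal effect; on the % scale 0 is the no-effect control and ±100 the full control effect; nearly all actives have a fitted effect of over 50% in size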
# SW480 rerep – DNA re-replication induction in SW480 cells | SW480 DNA re-replication, Hoechst DNA content imaging, 48 h | Potency, µM (doses to about 46.1 µM), for inactives: at the highest dose re-replication activation, actives largely listed as activators | actives 1.8% (n = 340,000) | AID 624297; further: potency means the concentration at half of the fitted maximal effect; % of control where 0% means no effect; nearly all actives have a fitted effect of over 55% in size
#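 Per well, 250 cells were exposed to pinned compound for 48 hr. Nuclear DNA was visualised with Hoechst (40 min, 37 C) and total object intensity recorded by fluorescence scanning.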
# RORg inh – inhibitors of mouse ROR gamma transcriptional activity; P51450; Drosophila S2 Gal4-RORgamma UAS-luciferase reporter, 20 h; Potency, µM (top dose mostly 53.6 µM), for inactives: at the highest dose activity change, negative = inhibition, usual class: inhibitors; actives 5.4% (n = 310,000); AID 2551; further: potency means the concentration at half of the fitted maximal effect; on the % scale 0 is the no-effect control and ±100 the full control effect; nearly all actives have a fitted effect of over 60% in size
# Target sequence (P51450 whole entry, looked up, the tested form may be a part): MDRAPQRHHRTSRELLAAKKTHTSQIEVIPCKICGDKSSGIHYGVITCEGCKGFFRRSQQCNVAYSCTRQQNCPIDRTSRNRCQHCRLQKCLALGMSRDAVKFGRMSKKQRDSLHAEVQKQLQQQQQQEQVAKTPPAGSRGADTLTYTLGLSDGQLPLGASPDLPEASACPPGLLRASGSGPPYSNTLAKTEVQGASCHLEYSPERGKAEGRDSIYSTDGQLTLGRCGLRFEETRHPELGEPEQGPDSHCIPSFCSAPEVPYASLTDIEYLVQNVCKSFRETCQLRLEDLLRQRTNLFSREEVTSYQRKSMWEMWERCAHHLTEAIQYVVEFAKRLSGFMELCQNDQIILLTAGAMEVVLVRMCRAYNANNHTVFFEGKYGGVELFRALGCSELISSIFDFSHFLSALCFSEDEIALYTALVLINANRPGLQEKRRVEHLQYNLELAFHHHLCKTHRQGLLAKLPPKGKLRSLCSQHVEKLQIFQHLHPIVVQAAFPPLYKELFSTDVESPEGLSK
#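 Luminescence from a UAS-regulated Photinus luciferase reporter in stably transfected Drosophila Schneider cells is measured; decreased signal marks ROR gamma inhibition. Fusion expression is induced by 700 uM copper sulfate for 20 hr.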
# IL-1B inflam inh – inhibitors of inflammasome signaling (IL-1 beta secretion); THP-1 LPS/ATP IL-1B secretion, AlphaLISA, 16 h; active compounds read low; activity change, % at 57.5 µM; actives 4.7% (n = 360,000); AID 743279; in the data active means activity change below about -50%; inconclusive means mostly about -30% to -49%; further: on the % scale 0 is the no-effect control and ±100 the full control effect
#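 Secreted IL-1B measured by AlphaLISA bead assay after 16 h compound exposure of THP-1 cells; compounds (final up to 57.5 uM) added 1 h before LPS (250 ng/mL) and ATP (1.25 mM) stimulation; lower signal means less secretion.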
# * hit, by the source's call; u = inconclusive; x = not tested or not shown; [ ] = remark or other dose. Unless noted, the call rests on the fitted dose curve; in most records, active means well fitted curve in the direction sought with a large enough effect; inconclusive means small, poorly fitted or top-dose-only effect, or another doubt; inactive means no such curve, though single readings can be large; an effect the other way counts as inactive or inconclusive.
SMILES,MCF10A rerep,VP16 counter,SW480 rerep,RORg inh,IL-1B inflam inh
C=CCNC(=S)N(CC)c1cccc2ccccc12,-3%,u,-94%,7.1µM*,36
COc1ccccc1CNc1ncncc1-c1ccccc1OC,x,16µM*,x,u,x
CC(C)N1C(=O)C(=O)N(CC(=O)N2c3ccccc3CC2C)C1=O (centres undefined),x,x,x,x,7
O=C(NN=C1CCN(Cc2ccccc2)CC1)c1ccccc1O,-5%,u,u,10µM*,26
CC(C1CC1)N(Cc1ccccc1)C(=O)NC(=O)c1ccccc1 (centres undefined),2%,-8%,-2%,-1%,-12
CCOc1cc(/C=N/NC(N)=O)ccc1OC(=O)c1ccc(C)cc1,x,1%,x,-13%,x
COc1ccc(NC(=O)N2CC[C@@]3(CCCN(C(=O)c4c(C)noc4C)C3)C2)cc1,x,-12%,x,5%,x
CCN(CC(=O)NCCc1ccc(F)cc1)Cc1nc2ccccc2c(=O)[nH]1,6%,u,8%,7.9µM*,11
COC(=O)CCC(=O)Nc1ccc(Cl)c(Cl)c1,4%,6%,-3%,25%,-15
CCOc1ccccc1C1C2=C(COC2=O)Nc2cc3c(cc21)OCO3 (centres undefined),u,-10%,0.92µM*,-10%,78
O=[N+]([O-])c1ccccc1-c1ccc(CN2CCN(c3ccccc3)CC2)o1,8%,2%,-2%,-5%,8
O=C(Nc1ccccn1)c1cccc(S(=O)(=O)N2CCCc3ccccc32)c1,8%,x,-1%,x,13
CCOc1ccc(/C=N/NC(=O)C(O)c2ccccc2)c(O)c1 (centres undefined),8%,2µM*,u,0.79µM*,95
O=C(Cn1c(CCCO)nc2ccccc21)Nc1ccccc1-c1ccccc1,-8%,2%,-8%,10%,29
COc1ccc(C(=O)/C=C/c2ccc3c(c2)OCCO3)cc1,u,5%,-1%,-17%,-93*
CC(=O)Oc1ccc(/C=C2\C=C(c3ccc(C)cc3)OC2=O)cc1,1%,u,-10%,0.45µM*,10
Cc1ccccc1-c1cncnc1N1CCNCC1,x,12%,x,0%,x
CC(C)c1ccc(NC2CCCN(C(=O)c3cccc4nccnc34)C2)cc1 (centres undefined),1%,-14%,12%,4%,30
N#Cc1cc2c(nc1SCC(O)CS(=O)(=O)Cc1ccc(Cl)cc1)CCCC2 (centres undefined),2%,7%,2%,12%,-61*
Cc1c(Cl)cccc1NC(=O)C1CC(=O)N(C2CCCC2)C1 (centres undefined),-6%,x,-7%,x,-58*
COCCn1c(=O)c(-c2cc(F)cc(F)c2)nc2cnc(Oc3ccc(OC)cc3)nc21,x,6%,x,2%,x
COc1ccc(CC(=O)Oc2ccc(C(C)C)cc2)cc1S(=O)(=O)N1CCOCC1,-1%,x,-7%,x,1
Cc1cc(C(C)(C)C)ccc1OCCCCN1CCCC1,13µM*,u,4%,93%,-11
O=C1c2cccc(-c3ccc(C(F)(F)F)cc3)c2C2CC=CCN12 (centres undefined),x,x,x,x,44
COc1cccc(Oc2nc(N)ncc2[N+](=O)[O-])c1,-4%,-1%,2%,-26%,-73*
CC(C)C[C@@H]1O[C@H](CCc2ccccc2)Cc2[nH]c(=S)[nH]c(=O)c21,x,x,x,x,34
O=C1c2ccc3c4c(ccc(c24)C(=O)N1NC(=O)C(F)(F)F)CC3,0%,-10%,u,-22%,u
CC1(C)Oc2ccc3ccc(=O)oc3c2/C(=C/NNC(N)=O)C1=O,0%,0%,-12%,u,-2
Cc1cc(Cl)ccc1OCC(=O)NC(=S)Nc1ccc(Cl)cn1,0%,-6%,-5%,5.6µM*,8
O=C(CN1CCN(S(=O)(=O)c2ccc(F)cc2)CC1)Nc1ccc2c(c1)OCCO2,-1%,-3%,-3%,-2%,-2

# Screens (PubChem BioAssay)
